Bioassay records as filed in PubChem BioAssay.
Ec RNAP inh: Escherichia coli RNA polymerase inhibition. 62,000 tested, 0.2% active. P0A8V2. inhibition, %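 (tested at 10 µM)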. AID 559. E. coli RNA polymerase, fluorescence transcription assay; in the data active means inhibition above about 20%
PLAP activator: activators of human placental alkaline phosphatase | purified PLAP enzyme, luminescent substrate read-out; active compounds read high | activation fold at 20 µM | 96,000 tested, 1.2% active; in the data active means activation fold above about 2
TNAP act DEA: human TNAP activation, intermediate phosphate acceptor; P05186; purified TNAP, CDP-star luminescence, 100 mM DEA, 30 min; active compounds read high; scale: 0 levamisole-inhibited, 1 vehicle-only enzyme; activation factor at 20 µM; 64,000 tested, under 10 active;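 active means activation factor of at least 2 at 20 µM, relative to controls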
Target sequence (P05186 whole entry, looked up): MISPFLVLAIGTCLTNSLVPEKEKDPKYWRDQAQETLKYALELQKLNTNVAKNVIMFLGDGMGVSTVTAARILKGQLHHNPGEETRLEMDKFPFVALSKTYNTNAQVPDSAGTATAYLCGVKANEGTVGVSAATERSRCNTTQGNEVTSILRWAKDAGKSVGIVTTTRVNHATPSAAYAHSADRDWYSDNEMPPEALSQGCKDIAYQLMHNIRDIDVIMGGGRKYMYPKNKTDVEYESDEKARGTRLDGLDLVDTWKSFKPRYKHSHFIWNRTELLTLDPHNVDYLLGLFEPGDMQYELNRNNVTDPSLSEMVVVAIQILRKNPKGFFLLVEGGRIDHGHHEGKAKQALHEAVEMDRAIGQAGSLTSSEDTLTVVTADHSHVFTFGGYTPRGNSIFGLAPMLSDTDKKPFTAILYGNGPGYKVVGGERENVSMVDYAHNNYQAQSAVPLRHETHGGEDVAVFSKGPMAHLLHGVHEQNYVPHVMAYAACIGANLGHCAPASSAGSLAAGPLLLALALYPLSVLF
Numbers stand for hits; n = inactive; x = no result shown. This excerpt belongs to a sample that is enriched for hits.

SMILES	Ec RNAP inh	PLAP activator	TNAP act DEA
C=CCc1c(C)nc(C)nc1N/N=C/c1ccccc1O	x	2.5	x
CCc1cc2c(SCC(=O)O)ncnc2s1	n	n	n
O=C(NCc1ccccc1)N1CCN(c2ccc(Cl)c(Cl)c2)CC1	n	n	n
CCOC(=O)Cn1c(=O)oc2cc(S(=O)(=O)NCc3ccccn3)ccc21	n	2	n
CCCCCC#CCC#CCC#CCC#CCCCC(=O)O	n	x	n
CCCS(=O)(=O)N1CCN(C(=O)COc2ccc(-c3ccccc3)cc2)CC1	n	x	n
CC(C)OCCCNS(=O)(=O)c1ccc2ccccc2c1	x	n	x
CCOc1cccc(-c2nnc3sc(-c4cc(OC)c(OC)cc4OC)nn23)c1	n	n	n
O=C(CCCNS(=O)(=O)c1cccc2nsnc12)N1CCCCC1	n	n	n
C#CCOC(=O)C(NC(=O)c1ccccc1)=C1CCCCC1	x	n	x
COc1ccccc1-c1nnc(SCC(=O)c2ccc(C3CCCCC3)cc2)n1Cc1ccco1	x	n	x
Clc1ccccc1CN(Cc1ccccc1)c1ncnc2nc[nH]c12	n	n	n
COc1cccc(C(=O)NCc2cn3ccsc3n2)c1	n	n	n
Cc1nnc2n1NC(c1ccc(Cl)cc1)C(C(=O)N(C)C1CCCCC1)S2 (configuration not stated)	n	2.2	n
Cc1cc(=O)oc(C)c1C(=O)OCC(=O)c1ccc(Cl)cc1	x	n	x
O=C(NCc1ccc(OC(F)(F)F)cc1)C1CC(c2c(Cl)cccc2Cl)=NO1 (configuration not stated)	x	n	x
COc1ccc2nc(NCCCNC(=O)c3cc(OC)c(OC)c(OC)c3)c(C#N)cc2c1	n	2.4	n
Cc1[nH]nc2c1C(c1ccccn1)N(c1ccc(Br)cc1)C2=O (configuration not stated)	n	n	n
CCCOC(=O)c1ccc(Oc2c(-c3ccc(OCC)cc3O)n[nH]c2C)cc1	n	2.2	n
CCCNC(=O)CCC(=O)Nc1ncc(-c2ccc(C)cc2)n1C	n	2.2	n
Cc1ccc(-c2nc3ccccc3[nH]2)cc1NC(=O)/C=C/c1ccco1	x	n	x
CCOC(=O)CSc1nnc(Cc2ccc(OC)cc2)n1-c1ccccc1	x	n	x
O=C(NCc1nc2ccccc2[nH]1)c1cccc(S(=O)(=O)N2CCCC2)c1	x	n	x
CCOc1nc(-c2ccccc2Cl)ccc1C#N	x	n	x
CCN(CC)C(=O)COc1ccc2oc(C)c(C(=O)OC(C)C)c2c1	n	2.6	n
SMILES	Ec RNAP inh	PLAP activator	TNAP act DEA
COc1ccc2cc(C)c3nnc(SCC(=O)Nc4nc(-c5ccccc5)cs4)n3c2c1	x	n	x
COc1ccccc1CNC(=O)CSCc1cnn(-c2ccccc2)c1-n1cccc1	x	2.7	x
N/C(Cc1cccs1)=N\OC(=O)COc1ccc(Cl)cc1Cl	x	n	x
Cc1cc(Cl)c(S(=O)(=O)N2CCCCCC2)cc1OCC(=O)NC1CCCCC1	x	2	x
O=C(CSCc1cccc(Br)c1)N=Nc1c(O)[nH]c2ccccc12	x	n	x
Cc1cccc(N2C(=O)CSC2c2cccnc2)c1 (configuration not stated)	x	n	x
Cn1c(=O)c2c(nc(Sc3n[nH]c(N)n3)n2Cc2ccccc2Cl)n(C)c1=O	n	n	n
Cc1ccc(SCCC(=O)Nc2cccc(N(C)S(C)(=O)=O)c2)cc1	x	n	x
CCC1CCc2c(sc(NC(=O)CSc3nc(-c4ccco4)cc(C(F)(F)F)n3)c2C#N)C1 (configuration not stated)	x	n	x
COC(=O)c1cc2sc(Cl)cc2n1CC(=O)NCCC(C)C	x	n	x
CC1(C)Oc2ccc(NC(=O)c3ccco3)cc2O1	x	n	x
Cc1cccc(N2C(=O)CN=C2Nc2nc(C)cc(C)n2)c1	x	2.6	x
CCN1CCN(c2nc3ccccc3nc2C(C#N)S(=O)(=O)c2ccc(C)c(C)c2)CC1 (configuration not stated)	x	2	x
O=C(CSc1nc2ncccc2[nH]1)NCc1ccccc1	n	2.4	n
CCOc1cc(C(c2c(C)[nH][nH]c2=O)c2c(C)[nH][nH]c2=O)ccc1OS(=O)(=O)c1ccccc1	x	2.6	x
Cc1ccc2c(c1)N(CCC(=O)NCC1COc3ccccc3O1)C(=O)CO2 (configuration not stated)	n	2.2	n
O=P(Cc1nnco1)(c1ccccc1)c1ccccc1	n	2.1	n
CN(C)S(=O)(=O)c1ccc(C(=O)Nc2ccccn2)cc1	n	n	n
CC1CCN(C(=O)C2CCN(CCCc3ccccc3)CC2)CC1	n	2.2	n
COc1ccc(S(=O)(=O)NNC(=O)c2cc3cc4ccccc4nc3s2)cc1	x	2	x
CC(C)CC(/C(O)=C(\C#N)c1nc2ccccc2[nH]1)N1C(=O)c2ccccc2C1=O (configuration not stated)	n	2.1	n
Cc1ccc(S(=O)(=O)CCC(=O)Nc2nccs2)cc1	x	n	x
CCOc1cc(C2C(C(=O)N3CCCCC3)=C(C)NC3=C2C(=O)CCC3)cc(Br)c1O (configuration not stated)	n	n	n
CCOC(=O)c1ccc(N2C(=O)c3n[nH]c(C)c3C2c2ccccn2)cc1 (configuration not stated)	n	2.5	n
CCN(CCNC(=O)C1CCN(Cc2nc(-c3ccc(Cl)cc3)oc2C)CC1)c1ccccc1	n	n	n
SMILES	Ec RNAP inh	PLAP activator	TNAP act DEA
CCNC(=S)NNC(=O)c1cc(C2CC2)nc2ccccc12	x	2.1	x
Cc1ccc(/C(O)=C2/C(=O)C(=O)N(CCCn3ccnc3)C2c2ccccn2)cc1 (configuration not stated)	x	n	x
COc1ccc(CCNC(=O)C2CCN(Cc3nc(-c4ccccc4C)oc3C)CC2)cc1OC	n	2.1	n
COc1ccccc1OCc1nc2ccccc2[nH]1	n	n	n
CCOC(=O)Cn1c(=O)oc2cc(S(=O)(=O)NCc3cccs3)ccc21	n	n	n
CCSc1nn2c(=O)c3ccccc3nc2s1	x	n	x
CCC(=O)Nc1sc2c(c1C#N)CCCCC2	x	n	x
COC(=O)/C=C1/S/C(=N/NC(=O)c2ccccc2)NC1=O	x	n	x
CCCCOC(=O)Nc1ccc(C(=O)OCCC)cc1	n	n	n
COc1ccc(N(C(=O)c2ccccc2OC(C)=O)C(C)C2CC2)cc1 (configuration not stated)	x	n	x
CCCCCCn1c(C)nc2c(c1=O)c1nc3ccccc3nc1n2/N=C/c1ccco1	x	2	x
C=CCn1c(SCC(=O)Nc2cc(C)ccc2OC)nnc1-c1ccco1	n	n	n
CCCCN(CCCNC(=O)c1ccc2nc(N3CCOCC3)sc2c1)Cc1ccccc1	x	2.2	x
COc1ccccc1N1CCN(C(=O)CN(c2cc(C)cc(C)c2)S(C)(=O)=O)CC1	n	n	n
COc1ccc(-c2[nH]ncc2/C=C(\C#N)C(=O)NC2CC2)cc1	x	2.6	x
COc1ccc(CCNC(=O)C2CCN(Cc3nc(-c4ccc(Cl)cc4)oc3C)CC2)cc1OC	n	x	n
Cc1ccccc1-c1nc(CN2CCC(C(=O)NCCC3=CCCCC3)CC2)c(C)o1	n	2.3	n
COCCOC(=O)c1c(C)oc2ccc(OCC=C(C)C)cc12	n	n	n
Cc1cc(C)n2nc(SCc3cc(=O)n4c(C)cccc4n3)nc2n1	n	x	n
N#C/C(=C\c1cn[nH]c1-c1ccccc1)C(=O)NC1CCCCCC1	x	n	x
O=C1c2[nH]nc(-c3ccccc3O)c2C(c2ccc(F)cc2)N1Cc1ccco1 (configuration not stated)	n	2.4	n
CC1=NNC(=O)C1C(c1ccccc1)C(C#N)C#N (configuration not stated)	x	2.2	x
O=C(C1CCN(CCCc2ccccc2)CC1)N1CCCCC1	x	n	x
Cc1ccc(S(=O)(=O)NC(CC(C)C)C(=O)Nc2nccs2)cc1 (configuration not stated)	x	2.2	x
